The nature of experiment [1]: ATG_E_Box_CIS: Attagene CIS-FACTORIAL HepG2 Assay for human Enhancer Box (E-box) (AID 2282936). The following applies: HepG2 E-box cis-reporter transcription, actives raise or lower the signal. The method in brief: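 E-box-driven reporter transcripts measured in transiently transfected HepG2 after 24 h exposure: RNA reverse-transcribed, PCR-amplified, fluorescently labelled, digested and resolved by capillary electrophoresis. Gain or loss relative to DMSO.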

Experiment [2] in a line: ATG_M_61_CIS: Attagene CIS-FACTORIAL HepG2 Assay for M61 Transcription Factor (Internal Marker) (AID 2282937). Particulars: HepG2 Attagene CIS-FACTORIAL M61 internal marker reporter; actives raise or lower the signal. The essentials:
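Using transiently transfected HepG2 liver cells, reporter transcript levels were assessed 24 h post-dosing by RT-PCR and capillary electrophoresis. Changes in either direction were fitted relative to DMSO controls.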

Experiment [3] can be described thus: ATG_EGR_CIS: Attagene CIS-FACTORIAL HepG2 Assay for human Early Growth Response 1 (EGR1) (AID 2282938). Particulars: HepG2 Attagene CIS-FACTORIAL EGR reporter mRNA; actives raise or lower the signal. The method in brief: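 Fluorescent capillary-electrophoresis signal of reporter cDNA fragments serves as read-out. HepG2 cells bear transiently transfected cis-promoter reporter units and are exposed 24 h; gain- or loss-of-signal is fitted against DMSO.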

Experiment [4] in a line: ATG_M_19_CIS: Attagene CIS-FACTORIAL HepG2 Assay for M19 Transcription Factor (Internal Marker) (AID 2282939). The following applies: HepG2 Attagene CIS-FACTORIAL M19 internal marker reporter; actives raise or lower the signal. The method in brief:
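HepG2, MRTU transient transfection, 24 h dosing. Total RNA → RT-PCR → 6-FAM primer extension → HpaI digest → CE fluorescence. Bidirectional curve fit, DMSO negative control.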

A short description of experiment [5]: ATG_Ets_CIS: Attagene CIS-FACTORIAL HepG2 Assay for human Erythroblast Transformation Specific (ETS) (AID 2282941). Particulars: HepG2 ETS cis-reporter transcription, actives raise or lower the signal. The method in brief: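 Cis-regulated reporter mRNA induction in HepG2 (transient transfection), 24 h exposure, RT-PCR plus capillary electrophoresis detection; DMSO serves as negative control and baseline.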

Experiment [6] has as its target Hepatocyte nuclear factor 3-beta (Homo sapiens) (UniProt Q9Y261). Put plainly: ATG_FoxA2_CIS: Attagene CIS-FACTORIAL HepG2 Assay for human Forkhead box A2 (FOXA2) (AID 2282942). The following applies: HepG2 cis-reporter transcription factor activity, 24 h; actives raise or lower the signal. The essentials: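 Fluorescence signal of reporter cDNA fragments, separated by capillary electrophoresis, reflects endogenous transcription factor activity in transfected HepG2 after 24 h. Both increases and decreases fitted against DMSO.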

A short description of experiment [7]: ATG_FoxO_CIS: Attagene CIS-FACTORIAL HepG2 Assay for human Forkhead box O (FoxO) (AID 2282943). The following applies: HepG2 Attagene cis-reporter, FoxO element, mRNA; actives raise or lower the signal. The essentials:
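Human hepatoma HepG2 cells carry transiently introduced reporter transcription units controlled by cis promoter elements. Chemical treatment lasted 24 h, and mRNA signal was compared with DMSO.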

A short description of experiment [8]: ATG_GATA_CIS: Attagene CIS-FACTORIAL HepG2 Assay for human GATA Binding Protein (AID 2282944). The following applies: HepG2 GATA cis-element reporter, Attagene multiplex mRNA; actives raise or lower the signal. The method in brief:
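Cells: HepG2, transiently transfected with cis-regulated reporter transcription units. Exposure: 24 h. Detection: RT-PCR plus capillary electrophoresis of FAM-labeled fragments. Analysis: bidirectional, DMSO as baseline.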

A short description of experiment [9]: ATG_GLI_CIS: Attagene CIS-FACTORIAL HepG2 Assay for human Zinc Finger Protein GLI1 (AID 2282945). Particulars: HepG2, Attagene cis-factorial reporter mRNA, GLI element; actives raise or lower the signal. The essentials: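 Bidirectional curve fits relative to DMSO, using reporter mRNA levels from RT-PCR plus capillary electrophoresis. Cells were HepG2 transiently carrying cis-regulated reporter constructs, harvested 24 h after dosing.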

The structures appear in SMILES notation. Activity calls are given as the source filed them. Rule for the calls: active = hit-call score of the fitted dose curve at least 0.9, where 1 is the maximum; inactive = score below 0.9.

Chain of Hepatocyte nuclear factor 3-beta (Homo sapiens) (Q9Y261 whole entry, looked up, the tested form may be a part): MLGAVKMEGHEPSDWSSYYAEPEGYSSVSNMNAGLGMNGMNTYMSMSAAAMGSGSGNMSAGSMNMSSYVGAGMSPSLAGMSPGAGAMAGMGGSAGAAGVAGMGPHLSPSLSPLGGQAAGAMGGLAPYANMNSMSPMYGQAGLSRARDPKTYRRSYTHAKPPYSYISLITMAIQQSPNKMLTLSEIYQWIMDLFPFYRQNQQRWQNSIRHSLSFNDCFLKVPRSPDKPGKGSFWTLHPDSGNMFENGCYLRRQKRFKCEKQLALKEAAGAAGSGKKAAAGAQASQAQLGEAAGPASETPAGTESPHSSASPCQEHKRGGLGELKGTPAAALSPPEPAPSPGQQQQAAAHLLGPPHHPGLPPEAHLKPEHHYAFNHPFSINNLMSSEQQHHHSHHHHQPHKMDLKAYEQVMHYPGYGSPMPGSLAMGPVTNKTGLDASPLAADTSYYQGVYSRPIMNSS

On to `c1ccc(CCc2ccccc2)cc1`, for which the outcome in [1], in [2], in experiment [3], in [4], in [5] and in experiment [6] was inactive. The result in [7], in experiment [8] and in [9] was inactive.
On to `CC(O)C1CCCCC1` (stereo not drawn), for which the result in experiment [1], in [2], in experiment [3], in [4], in experiment [5] and in [6] was inactive. The outcome in experiment [7], in experiment [8] and in experiment [9] was inactive.
As to `Nc1ccc(Cl)c([N+](=O)[O-])c1`, the result in [1], in [2], in experiment [3], in experiment [4], in experiment [5] and in experiment [6] was inactive. Also, the call in [7], in experiment [8] and in [9] was inactive.
Regarding `C[Si]1(C)O[Si](C)(C)O[Si](C)(C)O1`, the outcome in experiment [1], in experiment [2], in [3], in experiment [4], in [5] and in experiment [6] was inactive. Further, the call in [7], in experiment [8] and in experiment [9] was inactive.
In the case of `CC(=O)Nc1ccc(C(=O)CCl)cc1`, the half-maximal activity concentration (AC50) in experiment [1] is 20.6 µM (active). In addition, the call in experiment [2], in experiment [3], in [4], in experiment [5], in experiment [6] and in experiment [7] was inactive. For the same molecule, the molecule was called inactive in [8] and in experiment [9].
As for `CCCCCCCCCC(C)C=O` (stereo not drawn), the outcome in [1], in [2], in [3], in [4], in experiment [5] and in [6] was inactive. Moreover, the molecule was classed as inactive in experiment [7], in [8] and in [9].
Consider `O=Cc1ccccc1S(=O)(=O)O`, for which the result in [1], in experiment [2], in [3], in experiment [4], in experiment [5] and in [6] was inactive. Besides, the call in [7], in [8] and in [9] was inactive.
Turning to `CC=Cc1ccc(OC)c(OC)c1`, the outcome in experiment [1], in experiment [2], in experiment [3], in experiment [4], in experiment [5] and in experiment [6] was inactive. Further, the call in [7], in [8] and in [9] was inactive.
As to `O=C(c1ccccc1)C(O)c1ccccc1` (stereo not drawn), the outcome in experiment [1], in experiment [2], in experiment [3], in experiment [4], in [5] and in experiment [6] was inactive. Besides, the molecule was classed as inactive in experiment [7], in [8] and in experiment [9].
As for `C/C=C(\C)C(=O)OCCc1ccccc1`, the outcome in [1], in experiment [2], in experiment [3], in experiment [4], in experiment [5] and in experiment [6] was inactive. For the same molecule, the outcome in [7], in experiment [8] and in experiment [9] was inactive.
Turning to `O=C(O)COCC(=O)O`, the outcome in experiment [1], in experiment [2], in [3], in experiment [4], in experiment [5] and in experiment [6] was inactive. The molecule was called inactive in experiment [7], in experiment [8] and in experiment [9].
Turning to `COC(C)(C)CC(C)=O`, the result in experiment [1], in experiment [2], in [3], in experiment [4], in [5] and in experiment [6] was inactive. For the same molecule, the call in experiment [7], in experiment [8] and in experiment [9] was inactive.
In the case of `c1ccc2cc(Nc3ccc(Nc4ccc5ccccc5c4)cc3)ccc2c1`, the outcome in [1], in experiment [2], in experiment [3], in experiment [4], in experiment [5] and in [6] was inactive. The molecule was called inactive in experiment [7], in experiment [8] and in experiment [9].
With `C=Cc1ccncc1`, the AC50 was 46.1 µM (active) in experiment [1]; 37.1 µM (active) in [3]; 57.3 µM (active) in [5]; 43.4 µM (active) in [7]; 22.7 µM (active) in experiment [8]. Further, the molecule was called inactive in [2], in [4], in experiment [6] and in experiment [9].
Consider `COc1ccc(CCC(C)=O)cc1`, for which the result in experiment [1], in experiment [2], in experiment [3], in experiment [4], in [5] and in experiment [6] was inactive. In addition, the molecule was called inactive in experiment [7], in experiment [8] and in experiment [9].
In the case of `CC1C2CC(CC2C2CCCC(O)C2)C1(C)C` (stereo not drawn), the result in experiment [1], in [2], in experiment [3], in [4], in experiment [5] and in [6] was inactive. Besides, the call in experiment [7], in experiment [8] and in [9] was inactive.
`CS(=O)(=O)c1ccc(Cl)cc1`: the outcome in experiment [1], in experiment [2], in experiment [3], in [4], in [5] and in experiment [6] was inactive. Besides, the call in experiment [7], in experiment [8] and in [9] was inactive.
Consider `O=C1OC(=O)c2c(Cl)c(Cl)c(Cl)c(Cl)c21`, for which the result in experiment [1], in experiment [2], in [3], in experiment [4], in experiment [5] and in [7] was inactive. The outcome in experiment [8] and in experiment [9] was inactive. In [6], the concentration at half-maximal activity (AC50) is 33.2 µM (active).
On to `CC(=O)c1ccccn1`, for which the result in [1], in [2], in [3], in experiment [4], in experiment [5] and in experiment [6] was inactive. The call in experiment [7], in [8] and in experiment [9] was inactive.
For the molecule `Cc1ccc(S(=O)(=O)Oc2ccc(N=Nc3ccc(-c4ccc(N=Nc5c(O)ccc6cc(S(=O)(=O)O)cc(S(=O)(=O)O)c56)c(C)c4)cc3C)cc2)cc1`, the outcome in experiment [1], in [2], in [3], in experiment [4], in experiment [5] and in experiment [6] was inactive. The molecule was called inactive in experiment [7], in experiment [8] and in [9].
Take `CCCCOC(=O)CCCCCCCC(=O)OCCCC`: the outcome in experiment [1], in [2], in experiment [3], in experiment [4], in experiment [5] and in experiment [6] was inactive. Further, the call in experiment [7], in [8] and in experiment [9] was inactive.
As to `O=C1OC(=O)c2c(Br)c(Br)c(Br)c(Br)c21`, the outcome in experiment [1], in experiment [2], in experiment [3], in experiment [4], in [5] and in [6] was inactive. The result in [8] and in [9] was inactive. Also, the AC50 in [7] was 165 µM (active).
As for `COc1cccc(OC)c1O`, the result in [1], in experiment [2], in [3], in [4], in experiment [5] and in [6] was inactive. Further, the molecule was classed as inactive in experiment [7], in [8] and in experiment [9].
`C=C(C)C1CC=C(C)C(=O)C1` (stereo not drawn): the outcome in experiment [1], in experiment [2], in experiment [3], in [4], in experiment [5] and in experiment [6] was inactive. Moreover, the molecule was classed as inactive in experiment [7], in experiment [8] and in experiment [9].
Consider `CC[N+](C)(CC)CC`, for which the outcome in experiment [1], in [2], in experiment [3], in experiment [4], in [5] and in experiment [6] was inactive. Further, the result in [7], in experiment [8] and in experiment [9] was inactive.
Take `OCc1ccc(Cl)cc1Cl`: the result in experiment [1], in experiment [2], in experiment [3], in experiment [4], in experiment [5] and in experiment [6] was inactive. For the same molecule, the call in [7], in experiment [8] and in experiment [9] was inactive.
With `Cc1ccc(S(N)(=O)=O)cc1`, the result in experiment [1], in experiment [2], in experiment [3], in experiment [4], in experiment [5] and in [6] was inactive. Further, the result in experiment [7], in [8] and in experiment [9] was inactive.

The values are drawn from PubChem BioAssay (EPA / NIEHS).
